According to PubChem BioAssay AID1903 (Southern Research Specialized Biocontainment Screening …, 2009):
The campaign covered roughly 310,000 compounds. About 1,200 (0.39%) were called active. How the calls were made is not given here. The list is a sample of the results. Entries with a potency or affinity are not part of this list.

What follows are compounds tested against Large T antigen (Simian virus 40) (UniProt P03070) (assay: TAg ATPase/helicase activity blockers – biochemical (AID 1903)). Details: SV40 large T antigen ATPase/helicase inhibition assay; at 20 µM; active compounds read high.
Sequence of Large T antigen (Simian virus 40) (P03070 whole entry, looked up): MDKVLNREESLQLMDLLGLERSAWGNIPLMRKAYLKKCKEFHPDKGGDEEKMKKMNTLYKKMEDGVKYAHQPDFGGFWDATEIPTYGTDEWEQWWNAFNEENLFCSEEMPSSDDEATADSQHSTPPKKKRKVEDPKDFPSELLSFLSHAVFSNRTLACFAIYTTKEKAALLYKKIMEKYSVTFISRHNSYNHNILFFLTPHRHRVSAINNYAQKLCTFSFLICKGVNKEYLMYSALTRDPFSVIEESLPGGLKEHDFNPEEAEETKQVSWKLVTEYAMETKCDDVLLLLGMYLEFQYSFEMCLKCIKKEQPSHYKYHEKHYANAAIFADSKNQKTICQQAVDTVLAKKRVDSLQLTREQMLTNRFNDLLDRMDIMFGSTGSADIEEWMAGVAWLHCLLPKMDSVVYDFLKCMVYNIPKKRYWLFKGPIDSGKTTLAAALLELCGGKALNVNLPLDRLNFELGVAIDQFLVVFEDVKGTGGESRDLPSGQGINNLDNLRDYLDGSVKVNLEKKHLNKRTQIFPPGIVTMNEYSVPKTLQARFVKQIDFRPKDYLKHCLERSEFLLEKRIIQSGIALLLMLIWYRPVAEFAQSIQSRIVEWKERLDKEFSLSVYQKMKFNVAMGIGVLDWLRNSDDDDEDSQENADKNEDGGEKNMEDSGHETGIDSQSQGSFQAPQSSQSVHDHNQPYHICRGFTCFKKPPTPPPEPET

inhibition, inactive:
C=CCOc1ccc(CNc2ccc(NC(=O)CCC)cc2)cc1OCC 18.3%
C=CCOc1cccc(CNCc2ccncc2)c1 8.06%
C=CCOc1ccc(CNc2ccc3[nH]c(=O)[nH]c3c2)cc1OC 13.7%
Oc1ccc(NCc2cccc(OCc3ccc(F)cc3)c2)cc1 29.3%
C=CCOc1cccc(CNc2cccc(C(=O)O)c2)c1 15.2%
Fc1ccc(CNc2ccc(CNc3ncn[nH]3)cc2)cc1 19.6%
CNC(=O)COc1coc(CN2CCN(c3ccc(OC)cc3)CC2)cc1=O 21.7%
COc1ccc(-n2ccnc2SCC(=O)Nc2ccccc2)cc1 15%
CC(=O)c1ccc(N2CCN(C(=O)Cc3cccs3)CC2)cc1 1.64%
Cc1ccc2nc(C)c(C)nc2c1N 17.3%
Cc1ccc2cccnc2c1N 5.53%
Cc1cccc(-c2nnc(NC(=O)c3ccco3)s2)c1 8.94%
CN(c1ccc(F)cc1)S(=O)(=O)c1ccc2[nH]cc(C(=O)O)c(=O)c2c1 5.14%
COc1cccc(C(=O)Nc2c3c(nn2-c2ccc([N+](=O)[O-])cc2)CS(=O)(=O)C3)c1 3.72%
CCN(CC)S(=O)(=O)c1cccc(NC(=O)CSc2nnc(N)s2)c1 2.59%
CCN(CC)C(=O)CSc1nc2ccc(NC(=O)CSc3nnc(N)s3)cc2s1 5.67%
Cc1cccc(OCC(=O)NNC(=O)CCc2ccccc2)c1 15.5%
Nc1ccc(S(=O)(=O)NNC(=O)C(=O)NNc2ccccn2)cc1 11.5%
Cn1c(=O)c2c(nc(N3CCOCC3)n2CCSc2ncccn2)n(C)c1=O 12.4%
COc1cccc(N=Cc2c(O)n(-c3cccc(C)n3)c(=O)c3ccccc23)c1 18%
COc1cc(SC#N)ccc1N=Cc1c(C)[nH]n(-c2ccc(C)c(C)c2)c1=O 35.9%
COc1cc(SC#N)ccc1N=Cc1c(C)[nH]n(-c2ccc(Cl)cc2)c1=O 17.5%
COc1ccccc1N=Cc1c(C)[nH]n(-c2ccc(C)cc2C)c1=O 27.4%
COc1ccc(N=Cc2c(O)n(-c3cccc(C)n3)c(=O)c3ccccc23)c(OC)c1 13.7%
COc1cc(S(=O)(=O)Nc2ccc(C)cc2)ccc1N=Cc1c(C)[nH]n(-c2ccc(C)cc2)c1=O 2.78%
CCON1C(=O)CN(C(=O)OC)C1c1ccc(Cl)cc1Cl (configuration not stated) 19.9%
Cc1ccccc1NC(=O)Cn1nnc2sc3c(c2c1=O)CC(C)(C)OC3 7.47%
O=C(Nc1ccc(S(=O)(=O)N2CCCCC2)cc1)C1CC(=O)N(Cc2ccccc2)C1 (configuration not stated) 16.5%
CSC1=NCCCN1C(=O)c1c(-c2ccccc2Cl)noc1C 10.2%
O=C(O)C1CCCC[C@H]1C(=O)Nc1ncc([N+](=O)[O-])s1 (some centres not stated) 3.81%
COc1ccc(CCNC(=S)Nc2ccc(C(C)C)cc2)cc1 13.7%
CC(=C\c1ccccc1)/C=C1/SC(=S)N(CCC(=O)O)C1=O 0.31%
CC(/C=C1\SC(=S)N(CC(=O)O)C1=O)=C\c1ccccc1 19.5%
Cc1ccc(-c2n[nH]c(=S)n2C)cc1 14.5%
Cc1ccc(S(=O)(=O)c2c(C)nn(-c3ccccc3)c2OC(=O)c2ccc(Br)o2)cc1 6.66%
O=C(Nc1nc2ccccc2n1Cc1ccccc1)c1ccco1 -0.22%
CCCCC/C(=N\NC(=O)CCC(=O)NCc1ccccc1)c1ccccc1 -0.61%
CCC/C(=N\NC(=O)CCC(=O)NCc1ccccc1)c1ccccc1 8.82%
Cc1ccc(-c2nc(CSCC(=O)NCCCN3CCOCC3)c(C)o2)cc1 26.4%
CN(C)c1ccc(C2OC(=O)C3(CCCC3)C(=O)C2(C)C)cc1 (configuration not stated) 1.45%
COc1cc(C(=O)OCCN2CCOCC2)ccc1O 25.1%
COc1cc(C(=O)OCCCN2CCOCC2)ccc1O 30.9%
COCCOc1ccc(C(F)(F)F)cc1NC(=O)c1ccc(C(F)(F)F)cc1 2.65%
Oc1ccc(Oc2ccc(Oc3ccc(O)cc3)cc2)cc1 11.2%
C=C(c1ccc(O)cc1)c1ccc(O)cc1 12.5%
COc1ccc2[nH]c(C(=O)NCCc3ccccc3)cc2c1 6.64%
O=C(CCSc1ccccc1)N1CCN(c2ccccc2)CC1 8.73%
O=C(CCSc1ccc(Cl)cc1)N1CCOCC1 23.4%
O=C(CCCOc1ccccc1)N1CCN(c2ccc(F)cc2)CC1 0.74%
CCOC(=O)N1CCN(c2ccc([N+](=O)[O-])cc2)CC1 5.56%
CCOC(=O)N1CCN(c2ccc(Cl)cc2)CC1 24.6%
O=C(CCCOc1ccccc1)N1CCN(c2ccccc2)CC1 -0.15%
Cc1ccc(OCCC(=O)OCC(=O)N2CCN(S(=O)(=O)c3ccc(Cl)cc3)CC2)cc1 30.2%
Cc1ccc(OCCC(=O)OCC(=O)N2CCN(S(=O)(=O)c3ccc(C)cc3)CC2)cc1 10.3%
COc1ccc(OC)c(CCNC(=O)c2ccc3c(c2)N(Cc2ccccc2)CCS3)c1 -0.13%
O=C(CNC(=O)c1cccc(F)c1)OCC(=O)N1CCCc2ccccc21 7.9%
Cc1ccc(NS(=O)(=O)c2ccc(CCC(=O)NCCCOC(C)C)cc2)cc1 5.53%
COc1ccc(S(=O)(=O)c2nnn(-c3cccc(OC)c3)c2N)cc1 22.2%
O=[N+]([O-])c1ccc(-n2cccc2/C=N/Nc2nc(N3CCCCC3)nc(N3CCCCC3)n2)cc1 9.66%
O=C(CNC(=O)c1ccccc1F)OCC(=O)N1CCCCC1 7.93%
Cc1cc(C)c(S(=O)(=O)c2ccccc2C)c(N(C)C)n1 21.5%
COc1cc(/C=C2\SC(=S)N(CCC(=O)Nc3ccc(O)cc3)C2=O)cc(OC)c1OC 5.27%
O=C(Nc1ccc2c(c1)OCO2)c1ccc(NC2CC2)c([N+](=O)[O-])c1 12.5%
CCn1c(-c2nn(-c3ccccc3)ccc2=O)n[nH]c1=S 9.69%
COc1ccc(NS(=O)(=O)c2cccc(C(=O)NCC(c3ccccc3OC)N3CCCC3)c2)cc1 (configuration not stated) 5.32%
O=C(COc1cccc(C(F)(F)F)c1)N1CCN(c2ccccc2O)CC1 22.7%
COc1cc(OC)cc(C(=O)NCC(=O)N2CCCCC2)c1 4.74%
COc1ccc(N2CCN(C(=O)COC(=O)CCOc3ccc(C)cc3)CC2)cc1 10.6%
COc1ccc(C(=O)NCC(=O)N2CCN(c3ccc(Cl)cc3)CC2)cc1 10.9%
COc1ccc(OCC(=O)N2CCN(c3cccc(C(F)(F)F)c3)CC2)cc1 17%
Cc1ccc(OCCCC(=O)N2CCOCC2)cc1 0.37%
O=C(C1CC1)N1CCN(c2ccc(F)cc2)CC1 2.25%
O=C(C1CC1)N1CCN(c2ccc([N+](=O)[O-])cc2)CC1 12.1%
c1ccc(Nc2nc(-c3ccccc3)ns2)cc1 -2.89%
CSc1nnc2c(n1)OC(c1cccn1C)N(C(C)=O)c1ccccc1-2 (configuration not stated) 15.3%
Cn1cnc(S(=O)(=O)NCc2ccccc2)c1 6.21%
Cc1ccc(C(=O)Nc2ccc(S(=O)(=O)N3CCOCC3)cc2)cc1C 0.36%
O=C(CNC(=O)c1ccc(Br)cc1)OCC(=O)c1ccccc1 11.9%
Cc1ccc(C(=O)NCC(=O)N2CCN(c3ncccn3)CC2)s1 -1.43%
O=C(NCc1ccco1)C(c1ccncc1)N(C(=O)Cc1cccs1)c1ccccc1 (configuration not stated) 7.67%
Cc1cccc(Nc2ncc3c(n2)CC(C)CC3=O)c1 (configuration not stated) 7.64%
CCOc1ccccc1NC(=S)N1CCN(c2ccc(OC)cc2)CC1 7.58%
CCOc1ccccc1NC(=S)N1CCN(c2ccccc2)CC1 3.57%
CN(Cc1ccco1)S(=O)(=O)c1ccc(CN2C(=O)c3cccnc3C2=O)s1 16.5%
COc1ccc(N2CCC(CNC(=S)Nc3cccc(OC)c3)C2)cc1 (configuration not stated) 19.4%
CCOc1ccc(NC(=O)NCC2CCN(c3ccc(OC)cc3)C2)cc1 (configuration not stated) 22.4%
COc1ccc(N2CCC(CNC(=O)Nc3ccc(Cl)cc3)C2)cc1 (configuration not stated) 21.5%
COc1ccc(N2CCC(CNC(=O)Nc3ccc(C)c(C)c3)C2)cc1 (configuration not stated) 9.39%
CC(C)CN(C(=O)COC(=O)C1CC1)c1c(N)n(Cc2ccccc2)c(=O)[nH]c1=O 17.3%
Cc1c(Cl)cccc1NC(=O)CN1CCC(NC(=O)C2CCCCC2)CC1 8.83%
COc1cccc(NC(=O)CCC(=O)Nc2cccc(OC)c2)c1 11.8%
NC(=Nc1ccccc1)Nc1ccccc1 15.7%
CC(=Nc1ccccc1)Nc1ccccc1 9.53%
COc1ccc(OCC(=O)Nc2cccc(OC)c2)cc1 2.29%
NC(=O)C[n+]1cccc(/C=N/O)c1 2.56%
c1ccc(-c2nn3c(Cn4cnc5ccccc54)nnc3s2)cc1 -0.363%
CCOc1ccc(/C=C2/SC(=S)N(C(C(=O)O)c3ccccc3)C2=O)cc1OCC (configuration not stated) 19%
O=C(O)C(c1ccccc1)N1C(=O)/C(=C/c2cccs2)SC1=S (configuration not stated) 19.8%
COc1ccc(/C=C2\SC(=S)N(C(Cc3ccccc3)C(=O)O)C2=O)cc1 (configuration not stated) -3.2%
COc1cc(/C=C2\SC(=S)N(C(C(=O)O)c3ccccc3)C2=O)cc(OC)c1OC (configuration not stated) 27.9%
COc1cccc(/C=C2\SC(=S)N(C(Cc3ccccc3)C(=O)O)C2=O)c1 (configuration not stated) 33.3%
CCOc1ccc(/C=C2\SC(=S)N(C(C(=O)O)c3ccccc3)C2=O)cc1OC (configuration not stated) 23.8%
